Assay results reported in PubChem BioAssay.
Values without a mark were called inactive. For some of these results: Measured potencies and affinities stand elsewhere. Active and inactive are the calls of the source. Unless noted, how the calls were made is not given here.

Tests used:
[1] = antimalarial activity against Dd2 strain (AID 2302;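 active means growth inhibition above 50% at the single 2 µM test dose, taken to imply half-maximal potency below 2 µM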;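 further: 0% = DMSO untreated growth and 100% = chloroquine plus artemisinin killed control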); details: P. falciparum Dd2 in RBCs, LDH growth readout, 72 h; at 2 µM; hits give high values
[2] = human hepatoma cell viability loss – ATP luminescence, cytotoxicity control for P. falciparum antimalarial project, primary screen (AID 2303;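 active means inhibition above 50%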;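 further: 0% = DMSO wells and 100% = digitonin-killed cells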); details: HepG2 viability, 24-48 h, at 10 µM, hits give high values
[3] = target: L-lactate dehydrogenase (Plasmodium falciparum (isolate CDC / Honduras)) (UniProt Q27743); experiment: PfLDH activity inhibition – cell lysate, 3D7 strain, counter-screen for P. falciparum growth inhibition project (AID 2304);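 further: 0% = vehicle and 100% = reference inhibitor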; details: P. falciparum 3D7 crude extract, LDH APAD/NBT absorbance; at 2 µM; hits give high values
[4] = inhibition of 3D7 malaria parasite growth – strain 3D7 (AID 2306);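 further: 0% = DMSO wells and 100% = chloroquine plus artemisinin control wells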; details: P. falciparum 3D7 erythrocytic growth, LDH absorbance, 72 h; at 2 µM; hits give high values
[5] = target: Calcium-dependent protein kinase 1 (Plasmodium falciparum (isolate 3D7)) (UniProt P62344); experiment: PfCDPK1 kinase inhibitors, biochemical, TCAMS library (AID 1159585; cut-off not given, nearly all actives have IC50 up to about 0.98 µM;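 further: inhibitors leave more ATP so luminescence rises with inhibition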); details: recombinant PfCDPK1, Kinase-Glo ATP depletion luminescence
[6] = target: Plasmodium falciparum protein kinase 6 (PK6, PF3D7_1337100) (UniProt Q8IDW1); experiment: PfPK6 kinase inhibitors, biochemical, TCAMS library (AID 1159586); details: recombinant PfPK6, Kinase-Glo ATP depletion luminescence
[7] = target: Protein kinase 7 (PK7), Plasmodium falciparum 3D7 (PF3D7_0213400) (UniProt Q7YTF7); experiment: inhibition of Plasmodium PK7 catalytic activity – biochemical, TCAMS antimalarial set, Kinase-Glo luminescence (AID 1159587); details: recombinant PfPK7, Kinase-Glo ATP depletion luminescence
[8] = target: Calcium-dependent protein kinase 4 (Plasmodium falciparum (isolate 3D7)) (UniProt Q8IBS5); experiment: PfCDPK4 kinase inhibitors, biochemical, TCAMS library (AID 1159588; cut-off not given, nearly all actives have IC50 up to about 0.91 µM); details: recombinant PfCDPK4, Kinase-Glo ATP depletion luminescence
Calcium-dependent protein kinase 4 (Plasmodium falciparum (isolate 3D7)), sequence (Q8IBS5 whole entry, looked up): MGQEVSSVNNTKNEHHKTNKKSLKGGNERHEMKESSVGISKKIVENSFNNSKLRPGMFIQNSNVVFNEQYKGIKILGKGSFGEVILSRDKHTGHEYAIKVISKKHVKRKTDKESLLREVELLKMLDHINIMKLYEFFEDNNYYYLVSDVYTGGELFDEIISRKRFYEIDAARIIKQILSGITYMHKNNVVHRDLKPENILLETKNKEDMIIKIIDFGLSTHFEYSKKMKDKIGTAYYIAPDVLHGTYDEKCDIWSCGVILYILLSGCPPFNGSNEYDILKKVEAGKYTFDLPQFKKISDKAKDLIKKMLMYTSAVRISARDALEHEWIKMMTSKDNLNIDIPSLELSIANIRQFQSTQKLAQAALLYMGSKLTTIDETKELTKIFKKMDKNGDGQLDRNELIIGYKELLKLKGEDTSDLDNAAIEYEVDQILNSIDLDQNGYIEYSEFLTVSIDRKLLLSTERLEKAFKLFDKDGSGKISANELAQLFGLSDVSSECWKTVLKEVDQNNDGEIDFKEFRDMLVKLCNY

Protein kinase 7 (PK7), Plasmodium falciparum 3D7 (PF3D7_0213400), sequence (Q7YTF7 1-343): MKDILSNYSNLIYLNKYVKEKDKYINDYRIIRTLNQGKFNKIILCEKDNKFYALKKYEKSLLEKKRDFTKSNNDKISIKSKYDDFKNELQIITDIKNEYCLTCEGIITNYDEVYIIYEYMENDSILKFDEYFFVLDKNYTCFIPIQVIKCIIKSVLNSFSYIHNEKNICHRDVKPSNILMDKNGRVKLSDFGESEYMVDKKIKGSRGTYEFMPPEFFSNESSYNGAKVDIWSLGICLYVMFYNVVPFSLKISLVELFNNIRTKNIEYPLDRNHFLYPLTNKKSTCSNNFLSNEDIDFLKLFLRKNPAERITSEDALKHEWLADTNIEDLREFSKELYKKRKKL
L-lactate dehydrogenase (Plasmodium falciparum (isolate CDC / Honduras)), sequence (Q27743 whole entry, looked up): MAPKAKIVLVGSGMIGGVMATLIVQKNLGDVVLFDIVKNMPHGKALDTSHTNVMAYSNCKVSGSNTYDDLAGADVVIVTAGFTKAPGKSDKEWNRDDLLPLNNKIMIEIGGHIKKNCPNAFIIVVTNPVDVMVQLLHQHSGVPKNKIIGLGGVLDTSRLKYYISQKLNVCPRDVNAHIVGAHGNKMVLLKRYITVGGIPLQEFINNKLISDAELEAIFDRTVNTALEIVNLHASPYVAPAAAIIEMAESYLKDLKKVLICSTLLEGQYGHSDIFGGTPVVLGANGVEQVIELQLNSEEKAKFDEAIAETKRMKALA
Calcium-dependent protein kinase 1 (Plasmodium falciparum (isolate 3D7)), sequence (P62344 whole entry, looked up): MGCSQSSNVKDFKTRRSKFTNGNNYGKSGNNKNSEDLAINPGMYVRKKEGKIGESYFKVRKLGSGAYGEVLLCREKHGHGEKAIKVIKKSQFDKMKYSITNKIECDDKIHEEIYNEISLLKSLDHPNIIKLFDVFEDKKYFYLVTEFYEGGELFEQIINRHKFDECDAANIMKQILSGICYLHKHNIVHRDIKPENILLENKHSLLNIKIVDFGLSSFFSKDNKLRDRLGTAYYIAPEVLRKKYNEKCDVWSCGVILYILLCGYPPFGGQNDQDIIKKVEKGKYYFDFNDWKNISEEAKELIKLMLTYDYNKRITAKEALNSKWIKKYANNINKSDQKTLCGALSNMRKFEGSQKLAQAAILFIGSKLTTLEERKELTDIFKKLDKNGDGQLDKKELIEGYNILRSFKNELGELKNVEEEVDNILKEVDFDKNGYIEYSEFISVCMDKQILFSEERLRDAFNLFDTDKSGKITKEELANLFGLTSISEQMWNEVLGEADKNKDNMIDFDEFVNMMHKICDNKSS
Plasmodium falciparum protein kinase 6 (PK6, PF3D7_1337100), sequence (Q8IDW1 1-305): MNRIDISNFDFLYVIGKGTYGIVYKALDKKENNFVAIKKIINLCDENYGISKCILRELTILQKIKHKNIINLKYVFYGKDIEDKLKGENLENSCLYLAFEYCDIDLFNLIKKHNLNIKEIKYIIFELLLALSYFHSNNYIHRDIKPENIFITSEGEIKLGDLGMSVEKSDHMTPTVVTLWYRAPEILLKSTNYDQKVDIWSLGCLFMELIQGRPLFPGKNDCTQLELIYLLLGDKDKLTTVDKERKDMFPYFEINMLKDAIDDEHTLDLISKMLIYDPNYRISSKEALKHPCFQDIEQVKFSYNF

Compound | growth inhibition [1] | inhibition [2] | inhibition [3] [%] | growth inhibition [4] | outcome [5] | outcome [6] | outcome [7] | outcome [8]
O=C(NCCCN1CCCC1=O)NCc1ccccc1 | 4% | 8% | 3 | 99% (active) | inactive | inactive | inactive | inactive
CCCCNC(=O)c1[nH]c2c(NC(=O)COc3ccccc3)cccc2c1-c1cccc(NC(=O)C(N)CO)c1 (stereo not given) | -3% | 11% | -3 | 87% (active) | inactive | inactive | inactive | inactive
CC(=O)Nc1ccc(CN(Cc2ccc(F)cc2)Cc2cccc(Oc3ccccc3)c2)cc1 | 82% (active) | -8% | 6 | 88% (active) | inactive | inactive | inactive | inactive
CC(C)CCCC(C)(C)NC[C@@H](O)[C@H](Cc1ccccc1)NC(=O)c1cc(NC(C)C)cc(N2CCCCS2(=O)=O)c1F | 99% (active) | 11% | -3 | 98% (active) | inactive | inactive | inactive | inactive
O=C(/C=C/c1ccc(Cl)c(Cl)c1)NCCCCCN1CCN(C(=O)Nc2ccc(C(F)(F)F)cc2)CC1 | -1% | 26% | -5 | 99% (active) | inactive | inactive | inactive | inactive
C=CCOC(=O)N1CCC(CNCc2ccc(-c3cccc(-c4nc5ccc(F)cc5[nH]4)c3)cc2)C1 (stereo not given) | 99% (active) | 26% | -2 | 102% (active) | inactive | inactive | inactive | inactive
COc1cc2nc(SCCCC#N)n(C3CCCCCC3)c(=N)c2cc1OC | 9% | 0% | 0 | 89% (active) | inactive | inactive | inactive | inactive
CCC(C)NCc1c(O)ccc2c(CNC(C)CC)c(O)ccc12 (stereo not given) | 31% | 14% | 2 | 100% (active) | inactive | inactive | inactive | inactive
NC1=Nc2ccc(Cl)cc2C1(O)c1ccccc1 (stereo not given) | 51% (active) | -3% | -3 | 100% (active) | inactive | inactive | inactive | inactive
CCOc1c(OC)ccc2c1CCN(CCN1CCC(NC(=O)c3ccc(-c4cccc(C(F)(F)F)c4C(F)(F)F)cc3)CC1)C2 | 57% (active) | 30% | -7 | 102% (active) | inactive | inactive | inactive | inactive
CN(Cc1c(Cl)cnn1C)S(=O)(=O)c1ccc2ccccc2c1 | 36% | 7% | -2 | 94% (active) | inactive | inactive | inactive | inactive
COc1ccc(OCCCON2C(N)=NC(N)=NC2(C)C)cc1 | 94% (active) | 55% (active) | -3 | 97% (active) | inactive | inactive | inactive | inactive
FC(F)(F)c1cc(C(F)(F)F)c2cc(CNCCCNc3nc4ccccc4[nH]3)[nH]c2c1 | 99% (active) | 99% (active) | 0 | 100% (active) | inactive | inactive | inactive | inactive
Cc1ccc(Nc2ccnc(Nc3ccc(F)c(Cl)c3)n2)cc1O | 52% (active) | 9% | -4 | 101% (active) | inactive | inactive | inactive | inactive
COc1cccc(N(CCCN2C(=O)c3cccc4cccc(c34)C2=O)C(=O)c2ccccc2C)c1 | 70% (active) | 20% | -7 | 86% (active) | inactive | inactive | inactive | inactive
CN(C)S(=O)(=O)c1ccc(N2CCN(CCC3(c4cccc(F)c4)CCN(C(=O)C(C)(C)C)CC3)CC2)c2nonc12 | 85% (active) | 8% | -1 | 91% (active) | inactive | inactive | inactive | inactive
COc1cc2c(cc1NC(=O)CN1CCN(C(=O)c3ccco3)CC1)oc1ccccc12 | 96% (active) | 13% | -2 | 96% (active) | inactive | inactive | inactive | inactive
O=C(C=Cc1ccc(Cl)c(Cl)c1)NCCCCCN1CCC(c2[nH]nc3ccccc23)CC1 | 29% | 32% | 0 | 99% (active) | inactive | inactive | inactive | inactive
CCN(CCCN1CCCCC1)c1cc(C)nc(Nc2ccc(C)c(C)c2)n1 | 60% (active) | 30% | -3 | 101% (active) | inactive | inactive | inactive | inactive
CC(C)NCc1cccc(-c2ccc(NS(=O)(=O)c3cccc4cccnc34)cc2)c1 | 10% | 21% | 5 | 90% (active) | inactive | inactive | inactive | inactive
